Source: PubChem
CCHFV vOTU inh: CCHFV vOTU protease inhibition. Pep-AMC fluorescence. inhibition, % at 11.5 µM. 0.55% of 370,000 active. AID 651958; in the data active = inhibition above about 30%; also: 0% = vehicle wells with enzyme and 100% = no enzyme wells
Sa RN4220 lethal: S. aureus RN4220 growth inhibition; OD600, 16 h; inhibition, % (test concentration not listed); 0.33% of 330,000 active; AID 1259311; in the data active = inhibition above about 85%;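 also: plate controls were untreated cells for no effect and reference antibiotic for full effect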
PriA SSB inh: blocks PriA binding to SSB C-terminal tail; 0.6% of 430,000 active; AID 1272365; inhibition, % at 33 µM; AlphaScreen SSBct-PriA binding, biotinylated peptide; in the data active = inhibition mostly above about 37%, no sharp cut-off; inactive = mostly below about 20%;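 also: plate controls were negative control peptide for no effect and reference peptide for full effect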
VHR inh abs: blocks human VHR1 dual specificity phosphatase. P51452. recombinant VHR phosphatase, pNPP absorbance. inhibition, % at 13.3 µM. 0.52% of 290,000 active. AID 1654; in the data active = inhibition above about 50%
Target sequence (P51452 whole entry, looked up): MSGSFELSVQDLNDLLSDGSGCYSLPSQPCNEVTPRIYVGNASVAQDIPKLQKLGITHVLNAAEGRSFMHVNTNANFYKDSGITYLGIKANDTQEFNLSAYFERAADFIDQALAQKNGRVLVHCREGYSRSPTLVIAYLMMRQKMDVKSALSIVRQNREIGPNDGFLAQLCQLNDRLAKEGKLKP
ugtP null kill: growth inhibition of S. aureus ugtP deletion strain | S. aureus RN4220 ugtP deletion, OD600 growth, 16 h | growth inhibition, % (concentration not given with the values) | 0.54% of 330,000 active; in the data active = growth inhibition above about 68%;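 also: plate controls were untreated wells for no effect and antibiotic for full effect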
* = called active by the depositor; i = inactive; · = no result given; + = active, no number; ! = not confirmed by another sample. In the library only some 1.5% were active in any assay of this set; here they are far more common.

SMILES	CCHFV vOTU inh	Sa RN4220 lethal	PriA SSB inh	VHR inh abs	ugtP null kill
COc1cc(C=NNc2nncn2N)ccc1OC(C)=O	·	4	0	·	2
CC(=O)N1CCN(c2ccc(NC(=S)NC(=O)c3ccc(C)c([N+](=O)[O-])c3)cc2)CC1	2	4	3	2	90*
CCCCCCCCCC(=O)NNC(=O)c1c(O)c2ccccc2n(CCC)c1=O	-11	76	-12	30	90*
Cc1ccc2c(c1)N(C)/C(=C/c1cccc[n+]1C)S2	-1	46	-4	·	101*
CC1CCCC(C)N1C(=O)c1ccc(CS(=O)(=O)c2ccccc2)cc1 (centres undefined)	-9	1	0	53*	1
C/C(=N\NC(=O)c1cccc2ccccc12)c1cccnc1	4	·	·	25	·
CCCN1CCCc2cc(CCNS(=O)(=O)Cc3ccccc3Cl)ccc21	·	·	72*	·	·
Cc1ccc(CNC(=O)c2ccccc2SCC(=O)NCC2CCCCC2)cc1	7	-1	-7	54*	2
Cc1csc(C(=O)NCCn2ccc(-c3ccsc3)n2)c1	·	·	1	·	·
CCOC(=O)C(=O)N(C)c1c(CC)nc2c(OCCC3CCCCC3)cccn12	17	·	·	·	·
Nc1nc(N)c2cc(Sc3ccc4ccccc4c3)ccc2n1	5	100*	9	23	99*
COc1cccc(-c2cc(C(F)(F)F)nc(N3CCC(C)CC3)n2)c1	-10	-2	-93	31	94*
Nc1ccc2ccccc2c1N=Nc1ccccc1	15	8	18	·	95*
Cc1cccc(N2CCc3c2nc2ccc(Br)cc2c3N)c1	-16	99*	-6	-1	100*
Cc1cc(N=Nc2ccccc2C)ccc1N	10	-4	81*	·	11
CCCCOc1ccc(Cc2cnc(N)nc2N)cc1	-7	6	7	8	66
CCOC(=O)N1CCC(NC(=O)c2cc(COc3ccccc3SC)on2)CC1	2	1	-6	53*	-5
COc1ccc(-c2nnc(NC(=O)c3cc(Cl)ccc3Cl)o2)cc1	6	7	5	38	100*
CN(C)CCCN(C(=O)COc1ccccc1)c1nc2c(F)cccc2s1	-13	1	6	19	10
COc1cccc2sc(N(CCCN(C)C)C(=O)c3ccc(S(=O)(=O)N4CCCc5ccccc54)cc3)nc12	-1	-8	20*!	14	-23
CC(C)Nc1nc(NC(C)C)nc(N(C)N)n1	-3	1	65*	5	6
Cc1ccccc1C1=C/C(=C(\SS/C(C(=O)c2ccc(OCC(=O)O)c(Cl)c2Cl)=C2\C=C(c3ccccc3C)SS2)C(=O)c2ccc(OCC(=O)O)c(Cl)c2Cl)SS1	11	·	62*	·	·
COC(=O)C1CCN(C(=O)Cn2cc(S(=O)(=O)c3ccccc3)c3ccccc32)CC1	·	·	-10	·	·
COc1cccc(-c2nc(CS(=O)(=O)CC(=O)NCCCN3CC(C)CC(C)C3)c(C)o2)c1 (centres undefined)	-5	3	8	106	9
CC(C)(C)C(=O)NC(Nc1cccc2cccnc12)C(Cl)(Cl)Cl (centres undefined)	9	19	87*	-14	1
SMILES	CCHFV vOTU inh	Sa RN4220 lethal	PriA SSB inh	VHR inh abs	ugtP null kill
COc1cc(OC)c(C2Nc3cccc4cccc(c34)N2)c(OC)c1	-1	-2	4	53*	-11
CCn1cc(C(=O)O)c(=O)c2cc(F)c(N3CCN(C(=S)NC(=O)c4cccc(C)c4)CC3)cc21	-9	43	-4	2	39
O=S(=O)(c1ccccc1)N1CCN(c2ncnc3scc(-c4ccccc4)c23)CC1	1	96*	-11	7	98*
CNCC(Cc1ccccc1)NCC(Cc1cccc2ccccc12)NCCc1ccc(C)cc1 (centres undefined)	·	101*	·	·	100*
O=C(CSc1ccc(-c2ccncc2)nn1)N1CCCc2ccccc21	·	·	32	·	·
O=c1[nH]cc(I)c2cccnc12	·	·	45	·	·
CCCN1CCCc2cc(CCNS(=O)(=O)c3ccccc3Br)ccc21	·	·	+!	·	·
CCCn1nnnc1NCc1cccc(Cl)c1	-2	2	-11	53*	7
CCCOc1ccc(C(O)=C2C(=O)C(=O)N(CCCn3ccnc3)C2c2ccc(C)o2)cc1 (centres undefined)	·	·	-6	·	·
O=[N+]([O-])c1ccc(O)c(CSc2nnnn2-c2ccccc2)c1	-4	0	99*	-4	6
Cc1ccc2nc(-c3ccc(Cl)cc3)c(Cc3ccccc3C(F)(F)F)n2c1	14	·	·	·	·
CCOC(=O)C1(CCCc2ccccc2)CCN(C(=O)CSC)CC1	0	11	-21	-4	5
OCCN(CC(O)Cn1ccc2ccccc21)CC(O)Cn1ccc2ccccc21 (centres undefined)	1	-3	-11	51*	-20
CN1/C(=C/c2cccc[n+]2C)Sc2ccccc21	-7	4	1	-8	8
CCN(c1ccccc1)S(=O)(=O)c1ccc(C(=O)N(CCCN(C)C)c2nc3c(C)cccc3s2)cc1	12	-4	36*!	6	3
COC(=O)c1cc(S(=O)(=O)N2CCOCC2)c(Cl)cc1N1CCOCC1	1	2	-8	6	-2
COC(CNC(=O)c1cccnc1)OC	7	8	-6	16	9
CC1=C(C(=O)N(C)C)CC(CC(=O)NC(c2ccccc2)c2ccccc2)C(=O)N1Cc1ccccc1 (centres undefined)	-1	·	·	·	·
CCc1ccc(Nc2n[n+](-c3ccccc3)c(-c3ccc(C(=O)O)cc3)s2)cc1	12	2	-5	17	9
O=C(O)c1ccc(-c2nc(-c3ccccc3)c(-c3cccs3)[nH]2)cc1	-47	6	3	-7	10
CCOc1ccc2nc(N3CCN(C(=O)CCc4ccccc4)CC3)sc2c1	·	·	-1	·	·
Cc1cc2cc(CNC(=O)CC(c3ccccc3)c3ccccc3)ccc2[nH]1	·	·	-11	·	·
CC(C)(C)N=C1NN=C(c2cc3ccccc3o2)CS1	9	0	42*	22	-4
O=C(c1ccccc1)N1CCN(C(=O)c2ccccc2)CC1	4	11	-1	-22	7
CC(=O)c1ccc(NC(=O)C2=CC(c3ccc4c(c3)OCO4)=NS(=O)(=O)N2C)cc1	16	2	7	56*	-5
SMILES	CCHFV vOTU inh	Sa RN4220 lethal	PriA SSB inh	VHR inh abs	ugtP null kill
Cc1ccccc1NC(=O)COc1ccccc1/C=C1\SC(=NCC(=O)O)NC1=O	·	·	-8	·	·
O=C1OC2(CCCCC2)OC(=O)C1=CNc1ccccc1[N+](=O)[O-]	·	·	-2	·	·
COc1cccc(C(=O)N2CCN(c3ccc(Nc4ccccn4)nn3)CC2)c1OC	·	·	37	·	·
COC(=O)C1=C(c2cccc(OCc3ccccc3)c2)C[C@@H]2CC[C@H]1N2C(=O)NCc1ccc(N(C)C)cc1	1	·	56*	·	·
CCOC(=O)c1c(C)[nH]c(C)c1C(=O)CSc1nc2ccccc2n1CC	4	9	12	55*	4
COc1ccc(CCNc2cc(C)nc3c(-c4ccccc4OC)cnn23)cc1OC	-5	4	-21	14	-1
CCCNc1nc(SCC)nc2c1cnn2CCNC(=O)c1c(-c2ccccc2Cl)noc1C	·	·	88*	·	·
N#Cc1nc(-c2ccccc2F)oc1N1CCCCC1	-127	4	14	6	-11
O=C(/C=C/c1cccs1)NCCn1ccnc1-c1ncccn1	·	·	116*	·	·
CCCCCc1ccc(OCCOCCn2c[n+](C)c3ccccc32)c(CCCCC)c1	·	100*	20	-20	101*
CSc1ncccc1C(=O)NC1CCCCCCC1	0	1	-6	5	0
